{"source": "PubChem BioAssay (NCI)", "note": "Compounds without any hit were thinned out: in the full panel of roughly 79,000, 15% have a hit. Active and inactive are the calls of the source. Cut-off read from the data, not from the text of the source: active = growth inhibition above about 70%; inactive = the rest."}
{"assay": "NCI Yeast Anticancer Drug Screen. Data for the cln2 rad14 strain (AID 165);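 note: 0% = growth equal to vehicle treated cultures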", "details": "S. cerevisiae cln2 rad14 strain, at 50.0 µM, hits give high values", "procedure,_shortened": "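Growth inhibition, relative to vehicle-treated controls, is the read-out. The test organism is a yeast strain with defined genetic alterations, cln2 rad14.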"}
{"smiles": "CN(C)c1ccc(/C=C(\\C#N)c2cccc(Cl)c2)cc1", "growth inhibition": "69.4% (inactive)"}
{"smiles": "Cc1ccc(S(=O)(=O)NNc2nc(N(C)C)nc(N(C)C)n2)cc1", "growth inhibition": "52.2% (inactive)"}
{"smiles": "CC(NNC(=S)NCc1ccccc1)c1cc2ccccc2cn1", "note": "(configuration not stated)", "growth inhibition": "80% (active)"}
{"smiles": "COc1ccc(Cc2c(-c3ccc(C)cc3)n[nH]c(=O)c2C2C(=O)N(c3ccccc3)N=C2c2ccccc2)cc1", "note": "(configuration not stated)", "growth inhibition": "96% (active)"}
{"smiles": "CC1(c2ccccc2)OC(=O)C=CC1=O", "note": "(configuration not stated)", "growth inhibition": "99% (active)"}
{"smiles": "CC1CCC(C)(C)c2cc([N+](=O)[O-])cc([N+](=O)[O-])c21", "note": "(configuration not stated)", "growth inhibition": "-8.1% (inactive)"}
{"smiles": "CC1(C)CC(=O)C(/C=N/c2nc(-c3cccc([N+](=O)[O-])c3)cs2)=C(O)C1", "growth inhibition": "98.5% (active)"}
{"smiles": "O=[N+]([O-])C(=C1Nc2ccccc2N1)C(Cl)=C(Cl)Cl", "growth inhibition": "-13.8% (inactive)"}
{"smiles": "COc1ccc2c(c1)C1(C)CCCC(C)(C(=O)O)C1C(Br)C2=O", "note": "(configuration not stated)", "growth inhibition": "37.4% (inactive)"}
{"smiles": "COc1cc(NCC(C)(O)CN2CCC(C)CC2C)c2ncccc2c1", "note": "(configuration not stated)", "growth inhibition": "79.4% (active)"}
{"smiles": "ClC/C=C/c1ccccc1", "growth inhibition": "-7.2% (inactive)"}
{"smiles": "O=C(c1ccc(O)c(Br)c1)c1cc(Br)ccc1O", "growth inhibition": "95.3% (active)"}
{"smiles": "COc1ccc(OP2(Oc3ccc(OC)cc3)=NP(Oc3ccc(OC)cc3)(Oc3ccc(OC)cc3)=NP(Oc3ccc(OC)cc3)(Oc3ccc(OC)cc3)=NP(Oc3ccc(OC)cc3)(Oc3ccc(OC)cc3)=N2)cc1", "growth inhibition": "24.1% (inactive)"}
{"smiles": "COc1ccccc1NC(=O)CSC(N)=O", "growth inhibition": "58% (inactive)"}
{"smiles": "Cc1ccc(N=C(N)Nc2ccc(C)cn2)nc1", "growth inhibition": "40% (inactive)"}
{"smiles": "FC(F)(F)c1nc(Cl)nc2nc[nH]c12", "growth inhibition": "17.4% (inactive)"}
{"smiles": "O=[N+]([O-])c1ccccc1CC(c1c[nH]c2ccccc12)c1c[nH]c2ccccc12", "growth inhibition": "78.9% (active)"}
{"smiles": "O=C(O)C1CCCCC1.[Ag]", "growth inhibition": "91% (active)"}
{"smiles": "CC(C)c1ccc(O)c(O)c(=O)c1", "growth inhibition": "91.7% (active)"}
{"smiles": "CC(C)(C)c1ccc(Sc2ncnc3ccccc23)cc1", "growth inhibition": "71.2% (active)"}
{"smiles": "CC(C)NC(=O)CN1C(=O)NC(C)(c2ccccc2)C1=O", "note": "(configuration not stated)", "growth inhibition": "90.8% (active)"}
{"smiles": "COc1cccc(N2CCN(CC(O)COc3cc4c(c5c3CCCC5)CCCC4)CC2)c1", "note": "(configuration not stated)", "growth inhibition": "58.8% (inactive)"}
{"smiles": "CC(CCN)(CCN)[N+](=O)[O-]", "growth inhibition": "46.3% (inactive)"}
{"assay": "NCI Yeast Anticancer Drug Screen. Data for the bub3 strain (AID 167)", "details": "S. cerevisiae bub3 mutant strain, at 5.0 µM (retest, dose inferred, filed as 0.5), hits give high values", "procedure,_shortened": "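Yeast carrying a defined mutation is treated with each compound, and growth is compared with that of vehicle-exposed cells to give inhibition.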"}
{"smiles": "CC1=CC2OC3CC4OC(=O)/C=C/C=C/C(C(C)O)OCC(=O)C(C)CC(=O)OCC2(CC1)C4(C)C31CO1", "note": "(configuration not stated)", "growth inhibition": "60% (inactive)"}
{"smiles": "Cc1cc(=O)oc2c3c(ccc12)OC(c1ccc(Br)cc1)CC3=O", "note": "(configuration not stated)", "growth inhibition": "24% (inactive)"}
{"smiles": "OCC(O)C(O)C(O)/C=N\\Nc1ccccc1", "note": "(configuration not stated)", "growth inhibition": "1% (inactive)"}
{"smiles": "CN(C)Cc1ccc2[nH]c3c(c2c1)CCCC3", "growth inhibition": "1% (inactive)"}
{"smiles": "CC(C)CCCC(C)C1CCC2C3CC=C4OC(=O)CCC4(C)C3CCC12C", "note": "(configuration not stated)", "growth inhibition": "-1% (inactive)"}
{"smiles": "CC(C(=O)c1ccc2cc(Br)c3ccccc3c2c1)N(C)C", "note": "(configuration not stated)", "growth inhibition": "25% (inactive)"}
{"smiles": "O=[N+]([O-])c1ccccc1SCc1ccccc1", "growth inhibition": "-1% (inactive)"}
{"smiles": "C(=P(c1ccccc1)(c1ccccc1)c1ccccc1)[P+](c1ccccc1)(c1ccccc1)c1ccccc1", "growth inhibition": "98% (active)"}
{"smiles": "CCOC(=O)N1CCN(C(=S)N/N=C(\\C)c2ncccn2)CC1", "growth inhibition": "-22% (inactive)"}
{"smiles": "CCC1(C)C(C#N)(C#N)C1(C#N)C#N", "growth inhibition": "-36% (inactive)"}
{"smiles": "Cc1ccccc1C(O)(c1ccccc1C)C1(O)CCN(C)CC1", "growth inhibition": "-4% (inactive)"}
{"smiles": "Oc1c(C(Nc2ccccn2)c2ccccc2)ccc2cccnc12", "note": "(configuration not stated)", "growth inhibition": "-9% (inactive)"}
{"smiles": "Cc1ccc(C(CN(C)C)C(=O)c2ccccc2)cc1C", "note": "(configuration not stated)", "growth inhibition": "-2% (inactive)"}
{"smiles": "COC(=O)/C=C(\\NC1CC(OC2C[C@](O)(C(C)=O)Cc3c(O)c4c(c(O)c32)C(=O)c2c(OC)cccc2C4=O)OC(C)C1O)C(=O)OC", "note": "(some centres not stated)", "growth inhibition": "7% (inactive)"}
{"smiles": "CC1(C)C/C(=N/NC(N)=S)C(=NO)/C(=N\\NC(N)=S)C1", "growth inhibition": "0% (inactive)"}
{"smiles": "Cc1cc2c(c(C(N)=O)c1C)-c1cccc(F)c1C2=O", "growth inhibition": "2% (inactive)"}
{"smiles": "CN(C)c1ccc(/C=C(\\C#N)c2cccc(Cl)c2)cc1", "growth inhibition": "5% (inactive)"}
{"smiles": "Cc1ccc(S(=O)(=O)NNc2nc(N(C)C)nc(N(C)C)n2)cc1", "growth inhibition": "-1% (inactive)"}
{"smiles": "CC(NNC(=S)NCc1ccccc1)c1cc2ccccc2cn1", "note": "(configuration not stated)", "growth inhibition": "11% (inactive)"}
{"smiles": "COc1ccc(Cc2c(-c3ccc(C)cc3)n[nH]c(=O)c2C2C(=O)N(c3ccccc3)N=C2c2ccccc2)cc1", "note": "(configuration not stated)", "growth inhibition": "63% (inactive)"}
{"smiles": "CC1(c2ccccc2)OC(=O)C=CC1=O", "note": "(configuration not stated)", "growth inhibition": "32% (inactive)"}
{"smiles": "CC1CCC(C)(C)c2cc([N+](=O)[O-])cc([N+](=O)[O-])c21", "note": "(configuration not stated)", "growth inhibition": "18% (inactive)"}
{"smiles": "CC1(C)CC(=O)C(/C=N/c2nc(-c3cccc([N+](=O)[O-])c3)cs2)=C(O)C1", "growth inhibition": "20% (inactive)"}
{"smiles": "O=[N+]([O-])C(=C1Nc2ccccc2N1)C(Cl)=C(Cl)Cl", "growth inhibition": "11% (inactive)"}
{"smiles": "COc1ccc2c(c1)C1(C)CCCC(C)(C(=O)O)C1C(Br)C2=O", "note": "(configuration not stated)", "growth inhibition": "6% (inactive)"}
{"smiles": "COc1cc(NCC(C)(O)CN2CCC(C)CC2C)c2ncccc2c1", "note": "(configuration not stated)", "growth inhibition": "7% (inactive)"}
{"smiles": "ClC/C=C/c1ccccc1", "growth inhibition": "7% (inactive)"}
{"smiles": "O=C(c1ccc(O)c(Br)c1)c1cc(Br)ccc1O", "growth inhibition": "85% (active)"}
{"smiles": "COc1ccc(OP2(Oc3ccc(OC)cc3)=NP(Oc3ccc(OC)cc3)(Oc3ccc(OC)cc3)=NP(Oc3ccc(OC)cc3)(Oc3ccc(OC)cc3)=NP(Oc3ccc(OC)cc3)(Oc3ccc(OC)cc3)=N2)cc1", "growth inhibition": "20% (inactive)"}
{"smiles": "COc1ccccc1NC(=O)CSC(N)=O", "growth inhibition": "4% (inactive)"}
{"smiles": "Cc1ccc(N=C(N)Nc2ccc(C)cn2)nc1", "growth inhibition": "-5% (inactive)"}
{"smiles": "FC(F)(F)c1nc(Cl)nc2nc[nH]c12", "growth inhibition": "-1% (inactive)"}
{"smiles": "O=[N+]([O-])c1ccccc1CC(c1c[nH]c2ccccc12)c1c[nH]c2ccccc12", "growth inhibition": "-1% (inactive)"}
{"smiles": "O=C(O)C1CCCCC1.[Ag]", "growth inhibition": "99% (active)"}
{"smiles": "CC(C)c1ccc(O)c(O)c(=O)c1", "growth inhibition": "7% (inactive)"}
{"smiles": "CC(C)(C)c1ccc(Sc2ncnc3ccccc23)cc1", "growth inhibition": "3% (inactive)"}
{"smiles": "CC(C)NC(=O)CN1C(=O)NC(C)(c2ccccc2)C1=O", "note": "(configuration not stated)", "growth inhibition": "-3% (inactive)"}
{"smiles": "COc1cccc(N2CCN(CC(O)COc3cc4c(c5c3CCCC5)CCCC4)CC2)c1", "note": "(configuration not stated)", "growth inhibition": "12% (inactive)"}
{"smiles": "CC(CCN)(CCN)[N+](=O)[O-]", "growth inhibition": "-5% (inactive)"}
